Data from article PMC7819943, “Rice protein-binding microarrays: a tool to detect cis-acting elements near promoter regions in rice”.
Over roughly 68,000 sequences, “fluorescence intensity (a.u.)” has its median near 9,100; the highest 2% begin near 16,000. Many of the other results were omitted from the sample, so the highest values are more common in it than they were.

target: OsWRKY34 (Oryza sativa, UniProt Q0JBA9 1-250); experiment: protein-binding microarray (RPBM); PBS, 2% BSA, 51.3 ng/ul salmon testes DNA, 50 uM zinc acetate, 200 nM TF, 25 C, 1 h; high values mean tight binding; settings: protein: recombinant; tags: N-terminal polyhistidine and DsRed monomer fusion (pET32a); label: CyDye5-dUTP incorporated in the synthesized complementary strand; 3' TTTTT single-stranded linker to array surface; dsDNA, one strand shown
Sequence (Q0JBA9 entry or part of it): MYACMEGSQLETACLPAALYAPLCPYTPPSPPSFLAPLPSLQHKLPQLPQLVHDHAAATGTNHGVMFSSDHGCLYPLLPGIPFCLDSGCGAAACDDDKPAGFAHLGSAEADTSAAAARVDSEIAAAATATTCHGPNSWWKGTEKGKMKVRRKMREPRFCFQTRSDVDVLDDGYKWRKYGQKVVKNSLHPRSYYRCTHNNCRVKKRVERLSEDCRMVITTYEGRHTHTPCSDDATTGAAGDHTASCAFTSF
Method in brief: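 Transcription factors were made in E. coli BL21-CodonPlus as N-terminal fusions to a polyhistidine tag and DsRed, then purified on Ni–NTA. After primer extension with Cy5-dUTP and blocking with 2% BSA, a custom Agilent array was exposed for 1 h at 25 °C to 200 nM protein in PBS, 2% BSA, salmon testes DNA and 50 µM zinc acetate. Washed arrays were scanned on an Axon 4000B, and the binding signal is per-feature fluorescence intensity in arbitrary units.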

Sequence | binding signal
CTTGGATTCTGAGGTGGGCTTGAACTTGATATGAATTAGGCGGAGTCACCTAGTGCAG | 8100 fluorescence intensity (a.u.)
TCCTCGCGACCTTAATTTACTCCTCCAATGGCCGCCGCTGCGGAGTCACCTAGTGCAG | 8600 fluorescence intensity (a.u.)
TTGGGTTGGGTTGGTGAGGTGGGGAGATGGTTTGGTGAGGCGGAGTCACCTAGTGCAG | 17300 fluorescence intensity (a.u.)
ATATACTACCTCCATATTTTAATGTATGACGCCGTTGACTCGGAGTCACCTAGTGCAG | 8860 fluorescence intensity (a.u.)
TACTCCCTCCGTTTTTTAATAGATGACGCCGTTGACTTTTCGGAGTCACCTAGTGCAG | 16100 fluorescence intensity (a.u.)
ACGGGGCGCATTTATTCATCCCCACCTTTGTTCATCAGTTCGGAGTCACCTAGTGCAG | 11600 fluorescence intensity (a.u.)
TCGTTGACTTTTTAACCAACGTTTAACCATTCGTCTTATTCGGAGTCACCTAGTGCAG | 18600 fluorescence intensity (a.u.)
TCATCTCCATCTTTTTATTTACACGCACACTTCTCAAACTCGGAGTCACCTAGTGCAG | 11100 fluorescence intensity (a.u.)
TTGTTGGGTGCTGAATTGCTGATGTGGTGGGGTGACATGACGGAGTCACCTAGTGCAG | 12500 fluorescence intensity (a.u.)
TCGGTGGGTGGTTGGGGATATTGCAAAAAGTATATAAAAACGGAGTCACCTAGTGCAG | 15800 fluorescence intensity (a.u.)
TTCGTTCCGATTCTTTTTTTTTCATTTGCTATGCATCTTCCGGAGTCACCTAGTGCAG | 11000 fluorescence intensity (a.u.)
ATGCTTGCTTGCCTGCCTTATCTGCGTCTTGAATTGCATCCGGAGTCACCTAGTGCAG | 10100 fluorescence intensity (a.u.)
TTGAATTTTCAGTTTTCTTGTGCGTGTTTCCTTGTCATTTCGGAGTCACCTAGTGCAG | 9140 fluorescence intensity (a.u.)
CAAAATCCTTTTTCTTTTTTTCATTTTTTCTGTGCTTTTTCGGAGTCACCTAGTGCAG | 8680 fluorescence intensity (a.u.)
TCCTCCTGTCTCTGCCTCTGCTCGGCTAGTCTAGTGTACTCGGAGTCACCTAGTGCAG | 8810 fluorescence intensity (a.u.)
ACCCAATCTCAATTTGCCCTGTTGCCAACCCTAGTGATGACGGAGTCACCTAGTGCAG | 8520 fluorescence intensity (a.u.)
TTTGACGCTGTTGACTTTTTTTAACATGTTTGACTGTTCGCGGAGTCACCTAGTGCAG | 32700 fluorescence intensity (a.u.)
CCACACCACAGTCGCCTCTCTCCTCTTTCACCGAGAAGCGCGGAGTCACCTAGTGCAG | 8150 fluorescence intensity (a.u.)
AAAATAGGCCAATAGGGTGTTGAGAGAAAAGGAGATATATCGGAGTCACCTAGTGCAG | 17500 fluorescence intensity (a.u.)
CGGCGGAGGAGGAGGTTTCTTGCTCGTTTCTTGGGTTGCGCGGAGTCACCTAGTGCAG | 10800 fluorescence intensity (a.u.)
TATATACTCCCTCCATATTTTAATGTATGACGCCGTTGACCGGAGTCACCTAGTGCAG | 9880 fluorescence intensity (a.u.)

Sequence | binding signal
GATTTTTAGTGAATATAATGAAATTTCATAGGGGAGGGGCCGGAGTCACCTAGTGCAG | 8930 fluorescence intensity (a.u.)
TTCTCACATGTTTGACCATTCGTCTTATTAAAAATTTTATCGGAGTCACCTAGTGCAG | 11100 fluorescence intensity (a.u.)
TTTCTTTTCATATATTTTTGTTTATTTTCTCTCATTTCTCCGGAGTCACCTAGTGCAG | 11300 fluorescence intensity (a.u.)
GTGGTGGTGGTGTGTGAGCTCGGGGCTTGGGGTTTTGCGGCGGAGTCACCTAGTGCAG | 13300 fluorescence intensity (a.u.)
ATCTCTTAACCTTTTTCTTATTACCAAACATGCTAACGGTCGGAGTCACCTAGTGCAG | 8030 fluorescence intensity (a.u.)
ACTCACTGTTGCCTGTTGGTTTGTTGTCAGTAGCGCTAGGCGGAGTCACCTAGTGCAG | 8370 fluorescence intensity (a.u.)
CGTTGACTTTTTAAAATATATTTGACCGTTCGTCTTATTCCGGAGTCACCTAGTGCAG | 24100 fluorescence intensity (a.u.)
GTCGCCGCCTCCTCCTCTCCATCTCCGCTGCTATTATTGCCGGAGTCACCTAGTGCAG | 12900 fluorescence intensity (a.u.)
ATGGTTCGATTATTGGTGGAGTTCTCTCTCGGTTTCTCCGCGGAGTCACCTAGTGCAG | 10600 fluorescence intensity (a.u.)
ACGCCGTTAACTTTTTATCCAATGTTTGACCATTCGTCTTCGGAGTCACCTAGTGCAG | 13000 fluorescence intensity (a.u.)
AGTTGGCTATAATATATTTCTTCTCTCTCTATCTCTCATTCGGAGTCACCTAGTGCAG | 17700 fluorescence intensity (a.u.)
ATCACGGGATTACACAGCAAAGTAGCAAAGCTAAATTTTACGGAGTCACCTAGTGCAG | 63700 fluorescence intensity (a.u.)
GCATAACTAATGGTCTGTTTACTTTGATGGCATTTTCAATCGGAGTCACCTAGTGCAG | 9570 fluorescence intensity (a.u.)
GACGTGTTTGGTCTTCGGTTCGGTGGGTCTCAAGTTCTGACGGAGTCACCTAGTGCAG | 19400 fluorescence intensity (a.u.)
CCGCCGCCGTTCCGTTTTTTCTCTCTCGCGCCGCCGCCAGCGGAGTCACCTAGTGCAG | 17300 fluorescence intensity (a.u.)
TTTGCGTCGCCTTTCATTTTGGATGTTTCAATTTGAATACCGGAGTCACCTAGTGCAG | 10400 fluorescence intensity (a.u.)
AATGGTGCAATACAATTTCAAGCGTATCACTGTTGTTCCTCGGAGTCACCTAGTGCAG | 9720 fluorescence intensity (a.u.)
TCGCCATCGATCGATCGTCTCAACCTCAACCACATTATTGCGGAGTCACCTAGTGCAG | 8550 fluorescence intensity (a.u.)
ATTTTGCCCCTTGTTGATCACCACAGAAGAACATGTGCTACGGAGTCACCTAGTGCAG | 9790 fluorescence intensity (a.u.)
TTGACTTTTTTAAACATGTTTAACTGTTCGTCTTATTAAACGGAGTCACCTAGTGCAG | 8820 fluorescence intensity (a.u.)
GAGGGAGTATTATCTTCTGAACATATGTTTGACCATTGGACGGAGTCACCTAGTGCAG | 8940 fluorescence intensity (a.u.)

Sequence | binding signal
TCTGGTTCCATTTTCCACGCACAGGAGAGTGATTACTTTTCGGAGTCACCTAGTGCAG | 11200 fluorescence intensity (a.u.)
GGTGGCGGGGCATCTCGCCGCCGACGGCTCGAGGAGGAAACGGAGTCACCTAGTGCAG | 18400 fluorescence intensity (a.u.)
ATTTCTTGGAGACCGTTGACTCCTCTCTCTCTATTTCCATCGGAGTCACCTAGTGCAG | 12400 fluorescence intensity (a.u.)
CGTCGGGGTTGGGGTTGGGGCTGGGGCCGGCGCCGACGCCCGGAGTCACCTAGTGCAG | 13400 fluorescence intensity (a.u.)
ACCATTATTCTGTTGTCAACTGCATGCCGCAACAAACTGACGGAGTCACCTAGTGCAG | 8420 fluorescence intensity (a.u.)
CTCTCTCTCTCTCTCTCTCTCTCTCTCGATGCCGACGCTTCGGAGTCACCTAGTGCAG | 11000 fluorescence intensity (a.u.)
GGGCGGAGAGTTGGGGTTTGGGTTGGTGGCGGTGGGCCGGCGGAGTCACCTAGTGCAG | 14800 fluorescence intensity (a.u.)
ACACATATTTATTTTCTCCACTACCACAGAAGGAACTTTTCGGAGTCACCTAGTGCAG | 9140 fluorescence intensity (a.u.)
TTGGTTTGTATTGCGTTGTTTTGCACTTTTGTTTGTTGTGCGGAGTCACCTAGTGCAG | 8300 fluorescence intensity (a.u.)
GACTTTTTAGTACGTGTTTGACCATTCGTCTTATTCAAAACGGAGTCACCTAGTGCAG | 11900 fluorescence intensity (a.u.)
CTTCGGTGTACTTTTTTCTTTTCTAGTTCCTGGTTCTAATCGGAGTCACCTAGTGCAG | 18000 fluorescence intensity (a.u.)
AAAATTTTATTTTTCATGTGTGGCTTATTGTCCTTTTTTGCGGAGTCACCTAGTGCAG | 9470 fluorescence intensity (a.u.)
AAACAGTTTGACTTTGACTAAAGTTAAAACGTCTTATAACCGGAGTCACCTAGTGCAG | 10900 fluorescence intensity (a.u.)
CTCACTTGACCGTGAACAGCACTCACTTGATTTGTACTTTCGGAGTCACCTAGTGCAG | 10000 fluorescence intensity (a.u.)
TCAATTTTCTTGTTGACTCGGTGTTTTTGACTGTGGTCAACGGAGTCACCTAGTGCAG | 10900 fluorescence intensity (a.u.)
CGGTTTGGGCTCTTTTGGCTGTTCCATGGCGACGAGGCGCCGGAGTCACCTAGTGCAG | 8320 fluorescence intensity (a.u.)
GAAATATCAACAACCCTATAAAAAAAGTCAACCCATGTACCGGAGTCACCTAGTGCAG | 9120 fluorescence intensity (a.u.)
AGAATTCCGATCGCCACCCCGCGGTTCTGCTCTCGCCGGCCGGAGTCACCTAGTGCAG | 9150 fluorescence intensity (a.u.)
CTACCGCATCCCCTCCCTCTCTCGGCGAGCCGAATCCATGCGGAGTCACCTAGTGCAG | 8270 fluorescence intensity (a.u.)
ACAGCGGTTTTGGTTGACGTAGTGCCTATGTGGCGTTGACCGGAGTCACCTAGTGCAG | 11700 fluorescence intensity (a.u.)
CCCCAAAATTTTTCACCATGTCACATCAAACGTTTGAACACGGAGTCACCTAGTGCAG | 8490 fluorescence intensity (a.u.)

Sequence | binding signal
TTTTCAACCTTATATTGTCATTGTCCGTCAACTTGGCTTGCGGAGTCACCTAGTGCAG | 8970 fluorescence intensity (a.u.)
TGGTTTGGTTGTGGTAGATCTTTTTTACTTATTGCTACCACGGAGTCACCTAGTGCAG | 15800 fluorescence intensity (a.u.)
GAGATGTGTCCATATTTGTAGTATTGGGTGGTATCTATTTCGGAGTCACCTAGTGCAG | 8550 fluorescence intensity (a.u.)
TTTGTCAATTGATGTATACATATGTGCTTTGTGTTCCTACCGGAGTCACCTAGTGCAG | 11100 fluorescence intensity (a.u.)
GGAGGTGGAAAATCTTTGTTTTTTTCCTGGTTACGATCTCCGGAGTCACCTAGTGCAG | 9150 fluorescence intensity (a.u.)
CCAGCTGTGTGTGTGCACGCGGTTTTCCAATCGATTCTTCCGGAGTCACCTAGTGCAG | 9270 fluorescence intensity (a.u.)
TAGTCTTTTCCATGTCATGTGATCATGTGTGGAGTTGATTCGGAGTCACCTAGTGCAG | 8550 fluorescence intensity (a.u.)
TTCCTCCGTTTTCTCCGTTCGTCTTCCTCCGCTTCCGAAGCGGAGTCACCTAGTGCAG | 18000 fluorescence intensity (a.u.)
ATCTGCCTAACGTAAAATGCACTATATTCTGTTTTGTTCTCGGAGTCACCTAGTGCAG | 8370 fluorescence intensity (a.u.)
TTGACTTTTTCTCACATGTTTGACCATTCGTCTTATTCAACGGAGTCACCTAGTGCAG | 15400 fluorescence intensity (a.u.)
ATGCACCACTGTTCCTGTCCTGGCTTTGCACAACATCCATCGGAGTCACCTAGTGCAG | 13300 fluorescence intensity (a.u.)
GTAGGGGCGGGAGGGGAGGCGTGGTGGCGCCGGGCCGGCGCGGAGTCACCTAGTGCAG | 14900 fluorescence intensity (a.u.)
ATTTTCTTTAAGAGATGTTCTTGTCTGTTGTCAGGTTTGTCGGAGTCACCTAGTGCAG | 9670 fluorescence intensity (a.u.)
TTTCCTCATTTATTCACCTGTCACACCATCTTTCATCATACGGAGTCACCTAGTGCAG | 9590 fluorescence intensity (a.u.)
TTCGAGCACATCTACTTCGCGCTCCCAAACTCCGTGGTGTCGGAGTCACCTAGTGCAG | 8080 fluorescence intensity (a.u.)
CCTACCTCCTACTCCTTATCCTCCACTTCGTCGCATTACACGGAGTCACCTAGTGCAG | 8750 fluorescence intensity (a.u.)
GCCTCGTTTCCATCTCCGCCGCGCTCGCCGCGTTCACACTCGGAGTCACCTAGTGCAG | 11400 fluorescence intensity (a.u.)
GAGCTGGGGTGGTGTTTGTTTGTGGGTGTGTTTGTGTGCTCGGAGTCACCTAGTGCAG | 15900 fluorescence intensity (a.u.)
ATGTTGATATTGTGGTTGGTTGTGGGCATGTTACATTTTCCGGAGTCACCTAGTGCAG | 11500 fluorescence intensity (a.u.)
TATGTCACGTATAAAATTCTAATGCTAGCTAACTACCATACGGAGTCACCTAGTGCAG | 8340 fluorescence intensity (a.u.)
CCCCGCCGTCCGCGCCGACCGCGACCTGCGCTACGCCGCCCGGAGTCACCTAGTGCAG | 8450 fluorescence intensity (a.u.)
